Source: PubChem BioAssay
Values joined by “and” are separate entries in the source; they are usually repeats but may differ in a detail not shown here. Identical values can stand only once. Inconclusive results are not listed. Active and inactive are the calls of the source.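 How the source made its calls, unless noted: active means normalized viability below 100% at a tested concentration; inactive means the rest.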

Assays:
[1] = P. berghei load reduction in hepatocytes – cell-based, HepG2, luciferase luminescence, HepG2 viability, primary screen (AID 624349; in the data active means parasite load remaining mostly below about 12%, no sharp cut-off; inactive means mostly above about 10%;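 further: 100% = mean of DMSO negative control wells on the same plate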); conditions: P. berghei liver stage in HepG2, luciferase luminescence, concentration not given here; parasite load remaining: stronger effect = lower value; viability: measured here: HepG2 viability without parasites
[2] = Wnt pathway potentiators raising nuclear beta-catenin – imaging, WNT3A-conditioned medium, mouse C2C12, NPC library, primary screen (AID 1117326; in the data active means nuclear beta-catenin stimulation mostly above about 4.2%, no sharp cut-off; inactive means mostly below about 10%); conditions: stronger effect = higher value
[3] = stimulators of insulin release from INS-1E, primary screen, cell-based, 5 mM glucose, NPC library (AID 1117329;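 active means compound raises insulin release from rat beta cells at 5 mM glucose, no numeric limit stated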); conditions: rat INS-1E insulin secretion, at 10 µM, stronger effect = higher value
[4] = growth inhibition of GSK3B-pretreated HCT116 cells – cell-based, CellTiter-Glo, 0.2 to 20 µM (AID 1117336;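 active means compounds lowering colon cancer cell viability after pretreatment blocking the GSK3B kinase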); conditions: HCT116 viability after GSK3B inhibitor, at 20 µM, stronger effect = higher value
[5] = inhibition of endothelial tube formation, primary screen, imaging, VEGF stimulated, CD31 staining, tube area, NPC library (AID 1117340;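 active means compound that reduces growth-factor-driven endothelial tube area in a mixed cell culture, no cutoff stated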); conditions: VEGF-stimulated ADSC/ECFC co-culture, at 10 µM, stronger effect = higher value
[6] = GLP1 release stimulators, primary, NCI-H716, NPC library (AID 1117341;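 active means compound raises GLP1 secretion from the human gut endocrine cells, with no numeric limit stated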); conditions: NCI-H716 cells, at 10 µM, stronger effect = higher value
[7] = HCT116 colon cancer cell growth inhibition, primary screen, CellTiter-Glo luminescence, NPC library (AID 1117342;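 active means compounds that lower survival of HCT116 colon cancer cells in the luminescence readout, no numeric limit stated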); conditions: at 20 µM (top of the series)
[8] = reduced SW480 viability measured with CellTiter-Glo, NPC library, primary (AID 1117343;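 active means compounds that lower viability of the colon cancer cells in the luminescence readout, with no numeric limit stated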); conditions: CellTiter-Glo luminescence; at 20 µM (top of the series) unless noted
[9] = NPC library primary testing for decreased DLD-1 cell viability via CellTiter-Glo (AID 1117346;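 active means compounds that lower survival of DLD-1 colon cancer cells in the luminescence readout, no cutoff given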); conditions: DLD-1 viability, CellTiter-Glo luminescence; at 20 µM (top of the series)
[10] = viability loss in pontine glioma line – cell-based, SU-DIPG-XVII, MIPE5.0, CellTiter-Glo, qHTS, dose response (AID 1347060; cut-off not given, nearly all actives have AC50 up to about 26 µM;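 on AC50: cells exposed to compound for 48 hours before viability readout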); conditions: CellTiter-Glo ATP luminescence
[11] = viability loss in pontine glioma line – cell-based, SU-DIPG-XIII, MIPE4.0, CellTiter-Glo, qHTS, dose response (AID 1347061; cut-off not given, nearly all actives have AC50 up to about 37 µM;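 further: cells exposed to compound for 48 hours before readout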); conditions: CellTiter-Glo ATP luminescence
[12] = viability loss in pontine glioma line – cell-based, JHH-DIPG-1, MIPE4.0, CellTiter-Glo, qHTS, dose response (AID 1347062; cut-off not given, nearly all actives have AC50 up to about 27 µM); conditions: JHH-DIPG-1 viability, CellTiter-Glo ATP luminescence
[13] = growth inhibition of DIPG cells – cell-based, MIPE5.0 library, qHTS (AID 1347068; cut-off not given, nearly all actives have IC50 up to about 30 µM); conditions: SU-DIPG-XXV viability
[14] = viability loss with induced miR-34 in A549 – imaging, A549 dox-inducible miR-34, nuclei and caspase counts, primary screen (AID 1347080;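 active means compounds whose cell count with miR-34 switched on is under 0.7 times the count with it off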); conditions: A549 miR-34 inducible, Hoechst nuclei count, 48 h
[15] = MELAS cybrid and Rieske KO viability enhancers – cell-based, MELAS cybrids, Rieske KO mouse fibroblasts, CellTiter-Glo, primary screen (AID 1508586;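 active means mean z-score across replicates of 1.96 or higher in either the MELAS or the Rieske mutant cell line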;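 further: z relative to plate mean and SD of compound and empty wells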); conditions: low glucose
[16] = drug combination growth inhibition, ovarian cancer – cell-based, oncology-focused library, rucaparib conditional, profiling panel (AID 1508598); conditions: patient-derived ovarian cancer cells, CellTiter-Glo viability, 144 h, stronger effect = lower value
[17] = galactose survival enhancers in mitochondrial complex I cybrids – cell-based, galactose medium, ATP luminescence, primary screen (AID 1645843;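 active means z-score of at least 1.8 in each of two replicates, scored against plate mean and spread of sample wells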;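 further: positive z means more ATP and so rescue of galactose-driven cybrid death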); conditions: complex I mutant cybrid cells, 72 h, stronger effect = higher value
[18] = molecular target: NAD(+) hydrolase SARM1 (Homo sapiens) (UniProt Q6SZW1); experiment: blocking NAD cleavage by SARM1 SAM-TIR – cell lysate, NAD-Glo luminescence (AID 1508614;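 active means compound whose remaining NAD level is above about 45 nM, limit read from the data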); conditions: SAM-TIR HEK293T lysate NADase, at 1 µM, stronger effect = higher value
[19] = stronger effect = lower value, cell number ratio, induced over uninduced
[20] = measured here: relative caspase fold change +Dox/-Dox
[21] = measured here: total cells with miR-34 induction, stronger effect = lower value
[22] = measured here: total cells without miR-34 induction
[23] = MELAS cybrid survival, CellTiter-Glo 48 h, stronger effect = higher value
[24] = Rieske KO mouse fibroblast survival, CellTiter-Glo 72 h

Sequence of NAD(+) hydrolase SARM1 (Homo sapiens) (Q6SZW1 whole entry, looked up): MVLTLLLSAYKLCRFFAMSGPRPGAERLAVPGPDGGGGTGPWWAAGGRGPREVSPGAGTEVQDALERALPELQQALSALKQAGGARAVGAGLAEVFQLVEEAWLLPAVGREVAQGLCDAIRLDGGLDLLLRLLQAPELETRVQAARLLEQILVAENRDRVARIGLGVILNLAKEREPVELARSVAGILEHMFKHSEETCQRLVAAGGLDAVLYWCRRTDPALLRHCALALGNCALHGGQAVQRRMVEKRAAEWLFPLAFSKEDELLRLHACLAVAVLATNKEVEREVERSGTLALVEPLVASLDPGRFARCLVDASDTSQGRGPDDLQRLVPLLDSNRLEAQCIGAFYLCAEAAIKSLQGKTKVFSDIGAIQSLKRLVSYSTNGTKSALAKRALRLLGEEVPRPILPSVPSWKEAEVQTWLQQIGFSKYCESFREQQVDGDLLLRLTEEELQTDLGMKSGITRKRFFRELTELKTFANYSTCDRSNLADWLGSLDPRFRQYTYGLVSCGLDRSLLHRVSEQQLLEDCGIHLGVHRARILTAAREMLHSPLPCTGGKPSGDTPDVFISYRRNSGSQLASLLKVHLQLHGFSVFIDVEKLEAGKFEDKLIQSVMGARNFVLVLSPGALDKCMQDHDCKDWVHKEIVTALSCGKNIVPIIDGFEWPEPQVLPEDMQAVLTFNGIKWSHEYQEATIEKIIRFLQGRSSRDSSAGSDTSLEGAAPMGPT

Clc1ccc(Nc2nnc(Cc3ccncc3)c3ccccc23)cc1
active: viability decrease [4] 76.2% | tube area decrease [5] 104% | viability decrease (inhibition) [8] 51.3% | AC50 [10] 16.6 µM | viability ([16]; at 0.000305 µM, OCI-C5x cells, without rucaparib) 86.5% | viability ([16]; at 0.000305 µM, OCI-P5x cells, with rucaparib 20 µM, 100% = cells with rucaparib alone) 94.6% | viability ([16]; at 0.000305 µM, OCI-P5x cells, without rucaparib) 89.3% | viability ([16]; at 0.00122 µM, OCI-C5x cells, without rucaparib) 97.1% | viability ([16]; at 0.00122 µM, OCI-P5x cells, without rucaparib) 94.6% | viability ([16]; at 0.00488 µM, OCI-C5x cells, without rucaparib) 98.5% | viability ([16]; at 0.00488 µM, OCI-P5x cells, with rucaparib 20 µM, 100% = cells with rucaparib alone) 99.2% | viability ([16]; at 0.0195 µM, OCI-C5x cells, without rucaparib) 99.4% | viability ([16]; at 0.0195 µM, OCI-P5x cells, without rucaparib) 95.6% | viability ([16]; at 0.0781 µM, OCI-C5x cells, without rucaparib) 98.5% | viability ([16]; at 0.0781 µM, OCI-P5x cells, without rucaparib) 95.5% | viability ([16]; at 1.25 µM, OCI-P5x cells, without rucaparib) 94.9% | viability ([16]; at 5 µM, OCI-P5x cells, with rucaparib 20 µM, 100% = cells with rucaparib alone) 95.2% | viability ([16]; at 5 µM, OCI-P5x cells, without rucaparib) 99.5%
144%: viability [1]
inactive: parasite load remaining [1] 24.4% | nuclear beta-catenin stimulation ([2]; at 10 µM) -2.6% | insulin secretion stimulation [3] 9.3% | GLP1 secretion stimulation [6] -2.6% | inhibition of viability [7] 36% | viability decrease (inhibition) [9] 35.7% | outcome [11] | outcome [12] | outcome [13] | fold change [14, 19] 0.99 and 0.927 | z-score [15, 23] -0.464 and -0.665 and -0.288 | viability ([16]; at 0.000305 µM, OCI-C5x cells, with rucaparib 10 µM, 100% = cells with rucaparib alone) 121% | viability ([16]; at 0.00122 µM, OCI-C5x cells, with rucaparib 10 µM, 100% = cells with rucaparib alone) 125% | viability ([16]; at 0.00122 µM, OCI-P5x cells, with rucaparib 20 µM, 100% = cells with rucaparib alone) 102% | viability ([16]; at 0.00488 µM, OCI-C5x cells, with rucaparib 10 µM, 100% = cells with rucaparib alone) 117% | viability ([16]; at 0.00488 µM, OCI-P5x cells, without rucaparib) 100% | viability ([16]; at 0.0195 µM, OCI-C5x cells, with rucaparib 10 µM, 100% = cells with rucaparib alone) 121% | viability ([16]; at 0.0195 µM, OCI-P5x cells, with rucaparib 20 µM, 100% = cells with rucaparib alone) 102% | viability ([16]; at 0.0781 µM, OCI-C5x cells, with rucaparib 10 µM, 100% = cells with rucaparib alone) 114% | viability ([16]; at 0.0781 µM, OCI-P5x cells, with rucaparib 20 µM, 100% = cells with rucaparib alone) 101% | viability ([16]; at 0.313 µM, OCI-C5x cells, with rucaparib 10 µM, 100% = cells with rucaparib alone) 125% | viability ([16]; at 0.313 µM, OCI-C5x cells, without rucaparib) 110% | viability ([16]; at 0.313 µM, OCI-P5x cells, with rucaparib 20 µM, 100% = cells with rucaparib alone) 100% | viability ([16]; at 0.313 µM, OCI-P5x cells, without rucaparib) 105% | viability ([16]; at 1.25 µM, OCI-C5x cells, with rucaparib 10 µM, 100% = cells with rucaparib alone) 129% | viability ([16]; at 1.25 µM, OCI-C5x cells, without rucaparib) 115% | viability ([16]; at 1.25 µM, OCI-P5x cells, with rucaparib 20 µM, 100% = cells with rucaparib alone) 105% | viability ([16]; at 5 µM, OCI-C5x cells, with rucaparib 10 µM, 100% = cells with rucaparib alone) 128% | viability ([16]; at 5 µM, OCI-C5x cells, without rucaparib) 142% | z-score [17] 1.34
4850 and 8750: cell count [14, 22]
-0.4%: nuclear beta-catenin stimulation ([2]; stimulation, at 2 µM)
0.486 and -0.638 and 0.713: z-score [15, 24]
0.974 and 0.999: fold change [14, 20]
4800 and 8110: cell count [14, 21]

CC(=O)[C@H]1CC[C@H]2[C@@H]3CC=C4C[C@@H](O)CC[C@]4(C)[C@H]3CC[C@]12C
1.38 and 1.19: fold change [14, 20]
10500 and 11000: cell count [14, 22]
inactive: parasite load remaining [1] 90.8% and 62.2% and 6.53% | nuclear beta-catenin stimulation ([2]; at 10 µM) 3% | insulin secretion stimulation [3] -2% | viability decrease [4] 7.55% | tube area decrease [5] 8.7% | GLP1 secretion stimulation [6] 1.9% | inhibition of viability [7] -2.4% | viability decrease (inhibition) [9] 18.9% | outcome [10] | outcome [11] | outcome [12] | outcome [13] | fold change [14, 19] 0.857 and 0.834 | z-score [15, 23] 0.44 and 0.49 | remaining NAD [18] 10 nM | z-score [17] -1.23
1.6%: nuclear beta-catenin stimulation ([2]; stimulation, at 2 µM)
110% and 79.4% and 65.5%: viability [1]
8970 and 9160: cell count [14, 21]
active: viability decrease (inhibition) [8] 82%
0.646 and 0.0253: z-score [15, 24]
